Source: PubChem BioAssay (NCI)
The panel holds about 83,000 compounds, 20% with a hit somewhere; the sample as a whole holds those more often.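 Single-dose data. Exposure time 48 hours. Values below 10 considered active.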 The source made the active and inactive calls.

What was measured:
Assay in all cases: NCI-60 one-dose screen, 48 h (100 = growth as untreated, 0 = no growth, -100 = all killed)
Details in all cases: 10 µM unless noted
DU-145 prostate = tested on: DU-145 prostate
K-562 leukemia = tested on: K-562 leukemia
MALME-3M melanoma = tested on: MALME-3M melanoma
MDA-MB-231 breast = tested on: MDA-MB-231 breast
RXF 393 renal = tested on: RXF 393 renal
SF-268 CNS = tested on: SF-268 CNS
SF-295 CNS = tested on: SF-295 CNS
SF-539 CNS = tested on: SF-539 CNS
UACC-257 melanoma = tested on: UACC-257 melanoma
M14 melanoma = tested on: M14 melanoma

Measured: growth

CC(C)(C)c1nc(-c2cccc(NS(=O)(=O)c3c(F)cccc3F)c2F)c(-c2ccnc(N)n2)s1
inactive: DU-145 prostate 105% | K-562 leukemia 50.8% | MALME-3M melanoma 21.8% | MDA-MB-231 breast 47.1% | RXF 393 renal 90% | SF-268 CNS 105% | SF-295 CNS 112% | SF-539 CNS 114% | UACC-257 melanoma 25.2% | M14 melanoma 32%

CNC(=O)c1cc(Oc2ccc(NC(=O)Nc3cc(C(C)(C)C)nn3-c3ccc4ncccc4c3)c(F)c2)ccn1
active: DU-145 prostate -22.1% | K-562 leukemia -7.14% | MALME-3M melanoma -59.5% | MDA-MB-231 breast -9.49% | RXF 393 renal -71% | SF-268 CNS -19.8% | SF-295 CNS -13.1% | SF-539 CNS -66.4% | UACC-257 melanoma -24.3% | M14 melanoma -71.4%

COc1ccc(-c2ccc3ncc4c(c3c2)n(-c2ccc(N3CCNCC3)c(C(F)(F)F)c2)c(=O)n4C)cn1
active: DU-145 prostate -89.4% | K-562 leukemia -48.2% | MALME-3M melanoma -75.3% | MDA-MB-231 breast -77.4% | RXF 393 renal -83.2% | SF-268 CNS -76.3% | SF-295 CNS -91.8% | SF-539 CNS -84.7% | UACC-257 melanoma -72.2% | M14 melanoma -83.2%

COc1ccc(Nc2ncccc2NC(=O)c2cn(Cc3cccc(Oc4ccccc4)c3)nn2)cc1
inactive: DU-145 prostate 93.4% | K-562 leukemia 73.8% | MALME-3M melanoma 85.8% | MDA-MB-231 breast 87.1% | RXF 393 renal 79.6% | SF-268 CNS 82.3% | SF-295 CNS 92.8% | SF-539 CNS 95.1% | UACC-257 melanoma 93% | M14 melanoma 95.9%

CN1CCC(COc2cnc(-c3cccc(Cn4nc(-c5cccc(C#N)c5)ccc4=O)c3)nc2)CC1
inactive: DU-145 prostate 77.8% | MALME-3M melanoma 48.4% | MDA-MB-231 breast 57.3% | RXF 393 renal 87.7% | SF-268 CNS 67.2% | SF-295 CNS 54.5% | SF-539 CNS 33.5% | M14 melanoma 39%
active: K-562 leukemia 3.04% | UACC-257 melanoma -27.5%

C[C@H]1Oc2cc(cnc2N)-c2c(nn(C)c2C#N)CN(C)C(=O)c2ccc(F)cc21
inactive: DU-145 prostate 91.9% | K-562 leukemia 79.4% | MALME-3M melanoma 95.6% | MDA-MB-231 breast 69.7% | RXF 393 renal 85.5% | SF-268 CNS 73.1% | SF-295 CNS 85.9% | SF-539 CNS 96.4% | UACC-257 melanoma 58.5% | M14 melanoma 71.9%

CNC(=O)c1cnc(C)nc1-c1cc(C(C)(C)C)c(O)c(C(C)(C)C)c1
inactive: DU-145 prostate 99.8% | K-562 leukemia 90.4% | MALME-3M melanoma 87.5% | MDA-MB-231 breast 87.5% | RXF 393 renal 111% | SF-268 CNS 98% | SF-295 CNS 88.5% | SF-539 CNS 91.9% | UACC-257 melanoma 100% | M14 melanoma 94.1%

Cc1cc(Nc2ncc(Cl)c(Nc3ccccc3S(=O)(=O)C(C)C)n2)c(OC(C)C)cc1C1CCNCC1
active: DU-145 prostate -99% | K-562 leukemia -53.5% | MALME-3M melanoma -84.9% | MDA-MB-231 breast -88% | RXF 393 renal -93.4% | SF-268 CNS -95.3% | SF-295 CNS -91.6% | SF-539 CNS -98.9% | UACC-257 melanoma -90.1% | M14 melanoma -95.2%

COCCOc1cnc2ccn([C@H](C)c3nnc4c(F)cc(-c5cnn(C)c5)cn34)c(=O)c2c1
active: MALME-3M melanoma 9.06%
inactive: DU-145 prostate 91.2% | K-562 leukemia 96.8% | MDA-MB-231 breast 63.9% | RXF 393 renal 81.2% | SF-268 CNS 85.9% | SF-295 CNS 67.4% | SF-539 CNS 99.1% | UACC-257 melanoma 69.1% | M14 melanoma 91.6%

COC(=O)CCCNc1c(-c2c(O)c(O)cc3c(O)c(-c4c(C)cc5c(-c6nc7ccccn7c6NCCCC(=O)OC)c(O)c(O)cc5c4O)c(C)cc23)nc2ccccn12
active: SF-539 CNS 2.01%
inactive: DU-145 prostate 29.6% | K-562 leukemia 11% | MALME-3M melanoma 39.9% | MDA-MB-231 breast 56.1% | RXF 393 renal 32.9% | SF-268 CNS 25.3% | SF-295 CNS 26.4% | M14 melanoma 60.3%
